These results are taken from PubChem BioAssay AID651558 (National Center for Advancing Translational Sciences (NCATS), 2012).

Molecules are shown by their SMILES. About 480 (40%) of roughly 1,200 compounds were called active. Roughly 29% stayed inconclusive and do not appear here. Calls come from the whole dose curve; as a rule, active = well fitted inhibition curve with a large enough effect; inconclusive = small, poorly fitted or top-dose-only effect; inactive = no such curve, though single readings can be large or run the other way. The list shows a part of the results.
Potency is the fitted concentration of half-maximal effect.

The test is described as follows: qHTS Assay to Find Inhibitors of Chronic Active B-Cell Receptor Signaling: Hit Validation in Primary Screen. Note: nearly all actives have a fitted effect of over 75% in size. The note with it: ABC-DLBCL IkB-luc/CBR ratio luminescence, 4 h; series mostly up to 46.1 µM. In short, it runs like this: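 Concentration series (3 nM to 46 uM) tested on TMD8 cells induced with doxycycline for 4 h. Filter-corrected green (IkBa fusion) over red (unfused) luciferase signal; Data were normalised to 10 uM MG-132 and untreated cell wells.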
In general terms: qHTS replaces the single test concentration by a dilution series.
As to `Cc1cc(C(N)=O)nn1-c1c(Cl)cc(Cl)cc1Cl`, the Potency entry was “inactive”.

As for `COc1cc(Nc2c3c(nc4ccccc24)CCC3)cc(OC)c1OC`, the Potency was 18.4 µM (active).

`S=C(Nc1ccccc1Cl)N(Cc1ccccc1)Cc1ccccn1`: the Potency entry is “inactive”.

Regarding `C=CCNC(=S)N/N=C/c1ccc(C(C)(C)C)cc1`, the Potency result was “inactive”.

`COc1ccc(N/C=C/C(=O)c2cc(OC)c(OC)c(OC)c2)cc1`: the Potency is 7.31 µM (active).

For the molecule `COc1ccccc1CNS(=O)(=O)c1ccc(-c2cnc(C3CC3)o2)cc1`, the Potency was 16.4 µM (active).

On to `COc1cc(/C=C/c2ccc3cccc(O)c3n2)cc(Br)c1OC`, for which the Potency is 20.6 µM (active).

Consider `O=C1N/C(=N/N=C/c2ccccc2O)SC1Cc1ccc(F)cc1` (centres undefined), for which the Potency was 9.2 µM (active).

Take `Cc1ccsc1/C=N/NC(=O)c1cc(-c2ccncc2)nc2ccccc12`: the Potency is 1.64 µM (active).

Take `N#CC1=C(S)N(c2ccc(F)cc2)C(c2ccco2)NC1=O` (centres undefined): the Potency result was “inactive”.

As to `O=[N+]([O-])c1ccc(O)c2ncccc12`, the Potency entry is “inactive”.

In the case of `O=C(NC(=S)NC1CCSC1=O)c1ccccc1` (centres undefined), the Potency entry is “inactive”.

With `CNC(=S)N/N=C(\C)c1ccc(Cl)s1`, the Potency result is “inactive”.

For the molecule `O=C(CCCN1C(=O)/C(=C/c2ccccc2OC(F)F)SC1=S)Nc1cccnc1`, the Potency was 7.31 µM (active).

In the case of `Cc1cccc(C(=O)N[C@H](C(=O)Nc2nc3ccccc3[nH]2)C(C)C)c1`, the Potency is 3.26 µM (active).

On to `Cc1c(/C=N\NC(=O)C2COc3ccccc3O2)c2ccccc2n1C` (centres undefined), for which the Potency is 2.59 µM (active).

With `Cc1ccc(N2C(=O)c3cccc4c(N)ccc(c34)C2=O)c2cccnc12`, the Potency was 0.461 µM (active).

Consider `COc1ccccc1CNS(=O)(=O)c1ccc(-c2cc(C)no2)cc1`, for which the Potency was 13 µM (active).

Consider `C/C(Cl)=C\Cn1c(O)c(N=NC(N)=S)c2cc(Br)ccc21`, for which the Potency is 14.6 µM (active).

Take `CCOc1cc(CNc2ccc3c(c2)OCCO3)cc(Br)c1OCC`: the Potency was 5.17 µM (active).

Consider `COc1ccccc1N1CCN(C(=O)c2cc(=O)c3cc(C)cc(C)c3o2)CC1`, for which the Potency was 1.03 µM (active).

For the molecule `COc1cc2c(cc1OC)-c1cc(Nc3ccc(C)cc3)nc(=O)n1CC2`, the Potency is 18.4 µM (active).

As to `Cc1cc(C)n(-c2nc3ccccc3c(=O)n2OCC#N)n1`, the Potency is 23.1 µM (active).

Regarding `S=c1nc2ccccc2c2nc(-c3ccccc3Cl)[nH]n12`, the Potency entry is “inactive”.

For `Cn1c(=S)[nH]c2c(c1=O)C(C)(C)Cc1ccccc1-2`, the Potency entry is “inactive”.

With `COc1ccc(S(=O)(=O)Nc2ccc3c(c2)n(C)c(=O)n3C)cc1F`, the Potency result was “inactive”.

Turning to `O=C(O)CCCN1C(=O)/C(=C\c2ccccc2OCc2ccccc2)SC1=S`, the Potency was 7.31 µM (active).

`COc1ccc(-c2c(-c3cc(OC)c(OC)c(OC)c3)noc2C)cn1`: the Potency was 20.6 µM (active).

For the molecule `Cc1ccc(NC(=O)C(=O)NCC2CCCN2S(=O)(=O)c2cccs2)cc1C` (centres undefined), the Potency result is “inactive”.
